This is a sample that favours compounds with a hit; in the whole collection about 7.1% have one here.
MCF10A rereplic: inducers of DNA re-replication in MCF 10A breast cells; MCF 10A DNA re-replication, Hoechst nuclear intensity, 48 h; Potency, µM (doses to about 46.1 µM), inactives show at the top dose activity, positive = re-replication, hits mostly activators; 350,000 compounds, 2.9% hits; AID 624296; note: potency is the fitted concentration of half-maximal effect; % of control where 0% means no effect; nearly all actives have a fitted effect of over 50% in size
IL1B secr inh: inflammasome signaling inhibition, IL-1 beta readout; THP-1 LPS/ATP IL-1B secretion, AlphaLISA, 16 h; stronger effect = lower value; 360,000 compounds, 4.7% hits; activity change, % at 57.5 µM; in the data active = activity change below about -50%; inconclusive = mostly about -30% to -49%; note: % is set by controls: 0 for no effect and ±100 for the full control effect
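THP-1 cells pretreated 1 hr with compounds (up to 57.5 uM final), then stimulated with LPS (250 ng/mL final) plus ATP (1.25 mM final); secreted IL-1B measured by AlphaLISA after 16 hr, decreased signal indicating inhibition.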
SW480 rerep: DNA re-replication induction in SW480 cells; SW480 DNA re-replication, Hoechst DNA content imaging, 48 h; Potency, µM (series often up to 46.1 µM), inactives show at the top dose re-replication activation, usual class: activators; 340,000 compounds, 1.8% hits; AID 624297; note: potency is the fitted concentration of half-maximal effect; % of control where 0% means no effect; nearly all actives have a fitted effect of over 55% in size
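Image-based read-out: total Hoechst fluorescence of nuclei (405 nm excitation, 500-530 nm emission), with hits raising the fraction of high-intensity nuclei. SW480 colon cells incubated 48 hr with compounds at 37 C.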
ATXN2 expr inh: ATXN2 expression inhibition. HEK-293 ATXN2-luciferase reporter, luminescence, 24 h. Potency, µM (highest dose often 57 µM), without a hit: at the highest dose activity change, negative = inhibition, most hits filed as inhibitors. 360,000 compounds, 0.72% hits. AID 1745845; note: potency is the fitted concentration of half-maximal effect; % is set by controls: 0 for no effect and ±100 for the full control effect; nearly all actives have a fitted effect of over 55% in size
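qHTS (up to 57 uM final) was run with 24 h compound exposure of reporter cells at 37 °C. Each well was multiplexed: SteadyGlo luminescence measured ATXN2-luciferase expression after a fluorogenic Gly-Phe-AFC viability readout (25 uM final).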
ATXN viability: cell viability loss in ATXN counter-screen; AID 651635; 400,000 compounds, 0.49% hits; S2 cells (HEK-293 line with an ATXN2-luciferase reporter) viability, CellTiter-Fluor protease fluorescence, 24 h; Potency, µM (titrated, usually from 56.7 µM), most hits filed as cytotoxic; note: potency is the fitted concentration of half-maximal effect; nearly all actives have a fitted effect of over 40% in size
PINK1 modulator: PINK1 expression modulation; PINK1 immunofluorescence, high-content cytometry, 24 h; Potency, µM (doses to about 76.6 µM), without a hit: top-dose activation (PINK1 increase), actives largely listed as activators; 410,000 compounds, 0.2% hits; AID 624263; active = well fitted activation curve with a large enough effect; inconclusive = small, poorly fitted or top-dose-only effect; cell line not stated here; note: potency is the fitted concentration of half-maximal effect; % of control where 0% means no effect; nearly all actives have a fitted effect of over 65% in size
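Compound titrations (5 concentrations, 24 h) on a stable cell line; DMSO and CCCP controls. Endpoint: fixed-cell PINK1 immunofluorescence with mitochondrial, cell and nuclear markers, scanned by microplate cytometer.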
Numbers without * were called inactive; i = inactive; ? = inconclusive; . = no result shown; [ ] = dose if it differs, or a comment. Unless noted, calls come from the whole dose curve; as a rule, active = well fitted curve in the direction sought with a large enough effect; inconclusive = small, poorly fitted or top-dose-only effect, or another doubt; inactive = no such curve, though single readings can be large; an effect the other way counts as inactive or inconclusive.

SMILES	MCF10A rereplic	IL1B secr inh	SW480 rerep	ATXN2 expr inh	ATXN viability	PINK1 modulator
CCCC[n+]1c(/C=C/c2c(OC)cc(OC)cc2OC)ccc2ccccc21	.	.	.	.	.	5.62µM*
COc1ccc2c(C)c(CCC(=O)NCc3ccc(C)cc3)c(=O)oc2c1	.	.	.	-1.8%	i	5.9%
Cc1nn(CC(=O)Nc2ccc(N3CCOCC3)cc2)c(C)c1[N+](=O)[O-]	-1.7%	22.0	-2.5%	3.6%	i	2.2%
Cc1ccc(C)c(S(=O)(=O)ON2C(=O)c3ccccc3C2=O)c1	5.8µM*	-18.1	?	-33.2%	?	2.0%
COc1cc2c(NC3CCN(C)CC3)nc(N3CCCN(C)CC3)nc2cc1OCCCC(C)C	.	.	.	.	.	-0.8%
Cc1ccc(NC(=O)Cc2csc(-c3ccccc3)n2)cc1F	1.7%	-80.1*	8.6%	4.5%	i	1.1%
C/C(=N\NC(=O)c1cc2c(s1)CCC(C)C2)c1ccc[nH]1 (centres undefined)	7.8%	-18.1	-14.9%	.	i	9.9%
C(=N\Nc1ccccn1)/c1c[nH]c2ccccc12	5.4%	-94.8*	-4.6%	36.0%	?	-1.7%
O=[N+]([O-])c1c(NCCO)cc(N2CCCCCC2)c2nonc12	35.0%	-0.3	17.3%	.	?	-0.3%
Cc1ccc(-c2csc(N3CCC(C(N)=O)CC3)n2)cc1	10.7%	.	-4.7%	35.1%	i	-1.2%
CN1CCN(c2nc(-c3ccncc3)nc3ccccc23)CC1	?	-56.9*	?	?	i	-2.4%
COc1ccc(Oc2c(C=O)c3ccccc3n2C)cc1	6.8%	?	13.6%	0.0%	i	-1.4%
C=C1CCC[C@]2(C)C[C@H]3OC(=O)C(CNCCN(C)C)[C@H]3CC12 (some centres undefined)	12.8%	0.0	?	-4.8%	i	2.5%
O=C(Cn1cccc1C(=O)c1ccccc1)NCCCN1CCOCC1	-1.7%	-2.1	0.3%	-0.5%	i	0.3%
Cc1ccccc1NC(=O)Cn1c(SCC(=O)Nc2ccc(F)cc2)nc2ccccc21	.	.	.	-2.6%	i	9.8%
Cc1cnc(SCCN2CCOCC2)nc1C1CCCN(C(=O)c2cccc3c(C)c(C)[nH]c23)C1 (centres undefined)	.	.	.	.	i	1.5%
O=C(N/N=C/c1ccccc1F)c1cc2c(ccc3ccccc32)o1	-9.5%	-7.4	15.3%	-21.6%	i	11.9%
O=C(COc1cc2oc(=O)c3c(c2cc1Cl)CCC3)NCCCn1ccnc1	23.1µM*	-21.7	-8.2%	.	i	-0.6%
CCOC(=O)C1=C(O)/C(=C/c2cn(CC(=O)N3CCCC3)c3ccccc23)SC1=Nc1ccccc1	8.2µM*	?	?	?	?	?
O=C(CCCCn1c(=O)c2ccccc2n(CC(=O)Nc2ccccc2)c1=O)NCc1ccccc1Cl	.	.	.	0.0%	i	1.2%
CCN(CC)c1ccc(/C=N/Nc2nc3ccccc3[nH]2)cc1	9.2µM*	-85.2*	20.6µM*	.	5.62µM*	25.3%
CCN(c1ccccc1)S(=O)(=O)c1ccc(NC(=O)c2cc(=O)c3ccccc3o2)cc1	.	.	.	1.8%	i	1.2%
O=C(Nc1ccccc1F)c1ccc([N+](=O)[O-])s1	?	-68.3*	14.6µM*	-25.4%	i	?
COc1ccc2c(Sc3ccccc3)c(C(=O)NCCc3ccc(Cl)cc3)[nH]c2c1	.	.	.	3.2%	i	1.5%
O=C(CCNC(=O)c1ccccc1Cl)Nc1ccccc1N1CCCC1	-1.2%	15.1	-12.6%	-6.4%	i	0.1%
C=C1CCC[C@]2(C)C[C@H]3OC(=O)C(CNCC(C)C)[C@H]3CC12 (some centres undefined)	-10.5%	-69.1*	?	-11.0%	i	1.8%
O=C(Cc1ccc(F)cc1)NCCc1csc2nc(-c3ccc(Cl)cc3)nn12	.	.	.	-13.4%	?	2.1%
COC(=O)C1=C(CS(=O)(=O)c2ccc(C)cc2C)NC(=O)NC1c1ccc(C)cc1 (centres undefined)	.	.	.	?	i	-0.1%
